From PubChem BioAssay (NCATS) come the findings set out here.

The structures appear in SMILES notation. Inconclusive results are not listed. Entries that show only a call come without a potency. The source made the active and inactive calls. Calls follow the shape of the dose curve; as a rule, active = well fitted inhibition curve with a large enough effect; inconclusive = small, poorly fitted or top-dose-only effect; inactive = flat fitted curve, though single readings scatter.

Chain of Calcium and integrin-binding protein 1 (Homo sapiens) (Q99828 whole entry, looked up): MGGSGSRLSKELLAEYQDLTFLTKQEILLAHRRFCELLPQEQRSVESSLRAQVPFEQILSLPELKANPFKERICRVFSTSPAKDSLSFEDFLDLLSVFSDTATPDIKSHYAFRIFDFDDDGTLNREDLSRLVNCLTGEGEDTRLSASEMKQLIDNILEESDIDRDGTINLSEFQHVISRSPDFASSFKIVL

The test deals with Calcium and integrin-binding protein 1 (Homo sapiens) (UniProt Q99828). The experiment in a line: Primary qHTS for Identification of Calcium Integrin Binding Protein 1 (CIB1) Competitor (AID 1508620).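 Also: GST tagged CIB1 binding a fluorescein labelled alphaIIb integrin peptide tracer; top concentration of the series differs between compounds.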 To be noted: CIB1-GST / FITC-alphaIIb peptide fluorescence polarization; series mostly up to 57.7 µM. In a few lines:
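Fluorescence polarization competition: CIB1-GST (1 uM final) preincubated with compound 15 min at room temperature, then FITC-labeled alphaIIb peptide (100 nM final) added for another 15 min. Polarization read at Ex 480/Em 540.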
With `CC(=O)OC[C@@]12[C@H](O)C[C@@H](C)[C@]3(C[C@@H](c4ccoc4)OC3=O)[C@H]1C[C@H](O)C[C@]21CO1`, the Potency entry was “inactive”.
The entry for `Nc1c(Br)cc(Br)cc1CNC1CCC(O)CC1` (centres undefined) is “inactive”; for `NC(=O)c1cccc(-c2cc(O)cc(OC(=O)NC3CCCCC3)c2)c1` it is “inactive”.
With `O=C(O[C@H]1[C@@H]2C=CO[C@@H](O[C@@H]3O[C@H](CO)[C@@H](O)[C@H](O)[C@H]3O)[C@@H]2[C@@]2(CO)O[C@@H]12)c1ccc(O)cc1` the entry was “inactive”.
